Screening results from PubChem.
Bcl-xL primary = inhibitors of human Bcl-xL, primary screen, biochemical, fluorescence polarization, HTS; Bcl-2-like protein 1 (Homo sapiens), Q07817; GST-Bcl-xL / FITC-Bim BH3 peptide fluorescence polarization; inhibition, % at 10.9 µM; 320,000 compounds, 0.7% hits; AID 2129, 2009;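 active = inhibition above the mean of all tested compounds plus 3 SD, cutoff set per campaign, cut at about 30% in these data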;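 also: 0% = DMSO wells and 100% = unlabeled Bim-BH3 peptide competitor; inhibitors lower millipolarization by displacing the labeled peptide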
EBV gp42 inh = Epstein-Barr virus gp42 inhibitors, primary screen, biochemical, uHTS, fluorescence polarization; Fluorescence polarization binding assay, mP read-out; 220,000 compounds, 0.42% hits; Glycoprotein 42 (Epstein-Barr virus (strain AG876)), Q1HVG2; inhibition, % (tested at 21.74 µM); in the data active = inhibition above about 50%
E coli Lon inh = inhibitors of E. coli Lon protease, primary screen, biochemical, fluorescence polarization; P0A9M0; purified E. coli Lon protease; inhibition, % at 7.94 µM; 360,000 compounds, 0.42% hits; AID 602123, 2011; in the data active = inhibition above about 13%, passing the limit was not always enough;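 also: 0% = enzyme with probe and DMSO and 100% = no enzyme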
Target sequence (P0A9M0 whole entry, looked up): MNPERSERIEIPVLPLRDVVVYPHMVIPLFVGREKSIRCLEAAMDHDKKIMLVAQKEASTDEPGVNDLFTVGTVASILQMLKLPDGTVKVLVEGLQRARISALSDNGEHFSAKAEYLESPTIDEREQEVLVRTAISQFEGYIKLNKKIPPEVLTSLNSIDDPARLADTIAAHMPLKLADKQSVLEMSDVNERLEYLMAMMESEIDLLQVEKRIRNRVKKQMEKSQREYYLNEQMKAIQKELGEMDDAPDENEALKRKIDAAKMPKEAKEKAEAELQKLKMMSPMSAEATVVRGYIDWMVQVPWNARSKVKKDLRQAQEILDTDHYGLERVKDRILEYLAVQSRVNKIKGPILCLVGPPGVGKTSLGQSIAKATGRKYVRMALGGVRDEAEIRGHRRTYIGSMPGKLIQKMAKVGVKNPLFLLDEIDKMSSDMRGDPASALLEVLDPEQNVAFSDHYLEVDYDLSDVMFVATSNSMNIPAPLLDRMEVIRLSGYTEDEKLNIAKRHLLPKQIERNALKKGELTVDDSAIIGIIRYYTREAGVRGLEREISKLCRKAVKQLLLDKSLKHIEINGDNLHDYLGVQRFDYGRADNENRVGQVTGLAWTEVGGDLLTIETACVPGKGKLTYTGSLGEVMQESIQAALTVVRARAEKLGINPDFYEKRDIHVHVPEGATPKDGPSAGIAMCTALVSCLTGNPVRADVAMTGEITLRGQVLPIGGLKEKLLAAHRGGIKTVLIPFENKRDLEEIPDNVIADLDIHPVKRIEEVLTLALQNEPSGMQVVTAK
MEX-5 binding = MEX-5 zinc finger RNA-binding disruptors – biochemical, C. elegans, fluorescence polarization, MLPCN library, primary screen. Zinc finger protein mex-5 (Caenorhabditis elegans), Q9XUB2. MEX-5/FITC-TCR2 RNA binding; hits give low values. activity score (negative = inhibition of binding), % at 10 µM. 300,000 compounds, 0.38% hits;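 active = inhibition past about -25% in most replicates, and total fluorescence under double the plate's negative control median, limit read from the data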;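 also: 0% = DMSO and -100% = 5 µM competing unlabeled TCR2 RNA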
GLD-1 RNA inh = GLD-1/TGE RNA complex disruptors, primary screen, biochemical, fluorescence polarization. Female germline-specific tumor suppressor gld-1 (Caenorhabditis elegans), Q17339. purified GLD-1 + fluorescein TGE RNA. inhibition, % at 5.96 µM. 320,000 compounds, 0.44% hits. AID 2280, 2010;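 active = percent inhibition above a per-plate cutoff, the plate mean of test compounds plus 3 SD, cut at about 30% in these data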;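 also: 0% = DMSO wells with GLD-1 and probe and 100% = wells lacking GLD-1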
Starred values were filed as active, the others as inactive; i = inactive; ? = inconclusive; / = no result given. In the library only some 1.3% were active in any assay of this set; here they are far more common.

SMILES	Bcl-xL primary	EBV gp42 inh	E coli Lon inh	MEX-5 binding	GLD-1 RNA inh
CN(CC(=O)NCc1ccccn1)S(=O)(=O)c1ccc(Br)cc1	0.4	0.5	-3.5	-25.9*	1.8
O=C(Cn1c2c(c(-c3ccccc3Cl)cc1=O)CCC2)NCC1CCCO1 (configuration not stated)	4.1	-12.9	-2.2	1.6	1.9
CN1CC=C2C(C#N)=C(N)C(C#N)(C#N)C(CCc3ccccc3)C2C1 (configuration not stated)	89.4*	29.3	33.4*	/	48.6*
O=C(CSc1nnc(Cc2cc(=O)[nH]c(=O)[nH]2)n1-c1ccc(F)cc1)N1CCCCC1	7.1	3.2	14.4*	-1.3	23.6
COC(=O)C1=COC(C)C2CN3CCc4c([nH]c5ccccc45)C3CC12 (configuration not stated)	88.6*	19.2	2.8	-18.3	48.0*
N#CC1=C(N)OC2=C(CN(Cc3ccccc3)C/C2=C\c2cccnc2)C1c1cccnc1 (configuration not stated)	17.8	12.2	3.7	-3.0	11.8
Cc1ccc(NC(=O)COCC(=O)Nc2ccc(F)cc2)cc1	6.2	/	-4.0	-3.6	-6.1
Fc1ccc(Br)cc1C1C=C(c2ccc(Br)cc2)Nc2ncnn21 (configuration not stated)	10.2	6.5	3.2	0.7	6.8
Clc1ccc2c(c1)C1OCCC1C(c1ccco1)N2 (configuration not stated)	32.2*	-16.9	-0.9	-2.7	27.1
CCCCn1c(N)c(NCc2ccccc2OC)c(=O)[nH]c1=O	14.9	-13.1	8.3	3.1	21.0
Clc1ccccc1-c1cccc2nccn12	/	/	-1.0	/	/
Cc1cccc(NC(=S)N=Nc2c(O)n(CN3CCOCC3)c3ccccc23)c1C	3.4	-20.9	6.2	0.5	0.1
Cc1cccn2c(=O)c(/C=C(\C#N)S(=O)(=O)c3ccccc3)c(N3CCN(Cc4ccccc4)CC3)nc12	30.6*	/	9.8	0.7	10.1
Cc1cc(C)n(CC(=O)NC2CCCc3c2cnn3-c2ccc(C)c(C)c2)n1 (configuration not stated)	8.7	/	4.7	-1.0	-5.7
COc1cc(C2Nc3cccc4cccc(c34)N2)cc(OC)c1OC(C)=O	38.8*	25.2	5.0	-3.9	10.2
Cc1nn(CCO)c(N)c1C1(O)C(=O)Nc2c(Cl)cc(Cl)cc21 (configuration not stated)	0.9	-11.3	3.4	-6.7	-1.3
Cc1c(C(=O)NCc2ccccc2)sc(=O)n1Cc1ccccc1F	/	/	-8.9	/	/
COc1cccc(-c2nc3ccccc3s2)c1O	-0.2	4.1	8.8	0.8	4.2
CCOc1ccc2[nH]c(SCC(=O)OC)c([N+](=O)[O-])c2c1	38.7*	27.8	3.1	-0.3	30.1
COc1cccc(C2C3(C#N)C(N)=NC(OC)(OC)C23C#N)c1 (configuration not stated)	1.2	15.9	-0.2	1.4	8.7
Brc1ccc(-c2cn3nc4c(nc3n2)CCCC4)cc1	74.8*	-21.6	-6.2	-10.6	42.1*
Cc1ccc2[nH]c3c(c2c1)CN(C(=O)CN1CCCc2ccccc21)CC3	33.2*	10.2	-18.3	-1.0	-8.0
Cc1ccc(Nc2ccc([N+](=O)[O-])ccc2=O)cc1	-1.5	/	6.2	-27.5*	-1.6
Nc1[nH]c(C(=O)c2ccccc2)c(-c2ccncc2)c1C(=O)NCCc1c[nH]c2ccccc12	/	/	-2.0	/	/
Cn1cc(/C=C/c2cc[n+](C)cc2)c2cc(F)ccc21	28.5	/	-318.2	?	76.6*
SMILES	Bcl-xL primary	EBV gp42 inh	E coli Lon inh	MEX-5 binding	GLD-1 RNA inh
N#CC1=C(N)C(C#N)(C#N)C(c2ccncc2)C2CN(C(=O)OCc3ccccc3)CC=C12 (configuration not stated)	19.1	-22.8	-6.4	-0.1	0.2
Cc1ccc(-n2c(N)c(C(=O)Nc3c(C)n(C)n(-c4ccccc4)c3=O)c3nc4ccccc4nc32)cc1	-6.4	20.7	-3.8	-0.3	5.5
NC(=O)c1ccc(Oc2cccc3cccnc23)c([N+](=O)[O-])c1	32.8*	18.9	0.5	-3.8	6.5
CCn1nc(-c2ccccc2)c2nc3ccccc3nc21	88.3*	92.6*	-17.5	?	15.3
Cc1ccc(C(=O)NCCN(C)C)c(C)c1	8.4	-2.1	-2.7	1.0	5.3
Cc1nc(C)n(C(Oc2ccc(Cl)cc2Cl)C(=O)C(C)(C)C)n1 (configuration not stated)	0.3	/	-0.6	3.3	-2.7
CCCCn1c(N)c(N(CC(C)C)C(=O)c2cccc(-n3cnnn3)c2)c(=O)[nH]c1=O	-7.1	/	-7.6	-3.6	-0.4
c1ccc(-c2cn3nc4c(nc3n2)CCCC4)cc1	112.0*	63.4*	6.9	-36.8*	90.8*
Cc1noc(C)c1S(=O)(=O)NC1CCN(Cc2ccccc2)CC1	34.7*	1.9	-3.2	-33.7*	9.4
CC(=O)c1sccc1NC(=O)CC(C)(C)CC(=O)O	4.1	0.4	4.2	1.4	-0.9
COc1ccc(N2C(=O)C(Cl)=C(Nc3ccccc3OC)C2=O)cc1	2.9	19.7	-0.8	0.3	5.8
Oc1ccc(Nc2nc(-c3ccc4ccccc4c3)cs2)cc1	3.1	-4.0	5.0	-0.9	6.0
CCN1C(=O)c2ccccc2S(=O)c2ccc(C(=O)N3CCN(C(=O)c4ccco4)CC3)cc21 (configuration not stated)	-2.6	-15.2	-12.8	-3.1	4.1
O=C(O)c1cc(Cl)c2c(c1)[C@@H]1C=CC[C@@H]1[C@H](c1ccc(S(=O)(=O)N3CCOCC3)cc1)N2	39.5*	-11.2	9.2	-25.7*	14.6
CCN(CC)CCn1c(=O)n(-c2ccc(Cl)cc2)c(=O)c2c3c(sc21)CN(C)CC3	35.4*	6.2	-25.3	-13.8	-40.6
COc1cccc(Nc2ncccc2C(=O)NCc2ccccc2)c1	/	67.8*	-4.0	/	/
COc1ccc(OC)c(CCNC(=O)c2ccc3c(c2)N(Cc2ccc(F)cc2)CCS3)c1	6.7	/	-2.4	1.7	-2.5
Cc1noc(NS(=O)(=O)c2ccc(NC(=O)c3ccccc3NS(=O)(=O)c3ccc(F)cc3)cc2)c1C	/	/	4.0	/	2.7
Cn1c(N)c(C(=O)NCc2ccccc2)sc1=S	33.5*	4.3	1.1	0.6	1.7
COc1cccc(CNC(=O)COC(=O)/C(C#N)=C/c2ccc(N(C)C)cc2)c1	117.3*	/	4.5	/	123.2*
COc1ccc(-c2cc(-c3ccco3)[nH]c(=O)c2C#N)cc1OC	46.3*	5.9	-21.5	-16.0	15.8
Cc1ccccc1NC(=O)Cc1nc(COC(=O)CCc2ccccc2)cs1	-5.8	/	9.2	/	3.9
COc1ccc(N/C(=C(/C(Cl)=C(Cl)Cl)[N+](=O)[O-])n2nnc3ccccc32)cc1	39.2*	15.1	/	-42.4*	17.6
CCOc1ccc(C2C3=C(CCCC3=O)Nc3ccc4ncccc4c32)cc1 (configuration not stated)	0.8	4.1	3.3	0.9	6.8
CN1C2C=C3C(C#N)=C(N)C(C#N)(C#N)[C@@H](c4ccsc4)[C@@H]3C1CC2 (some centres not stated)	22.3	-4.1	/	-4.5	12.2
